Test results reported in PubChem BioAssay (NCATS).
Values joined by “and” are separate entries in the source; they are usually repeats but may differ in a detail not shown here. Identical values can stand only once. Records with an inconclusive call do not appear. Active and inactive are the calls of the source. Calls follow the shape of the dose curve; as a rule, active = well fitted inhibition curve with a large enough effect; inconclusive = small, poorly fitted or top-dose-only effect; inactive = flat fitted curve, though single readings scatter.

Experiments:
[1] = test system: PC15; assay: qHTS profiling for inhibitors of Plasmodium falciparum proliferation (AID 504749); also: potency is read from the fitted curve at half-maximal effect; conditions: P. falciparum in erythrocytes, SYBR Green DNA, 72 h; series mostly up to 28.7 µM
Outline: (§1)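 In a 72 h erythrocytic culture (37 C, humidified, 5% CO2) at 2.5% hematocrit and 0.3% starting parasitemia, compounds were tested; SYBR Green I in detergent lysis buffer stained parasite DNA overnight.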

[2] = test system: SC27B; assay: as above; conditions: P. falciparum in erythrocytes, SYBR Green DNA, 72 h; series mostly up to 28.7 µM
Outline: as §1

[3] = test system: TAB113; assay: as above; conditions: P. falciparum in erythrocytes, SYBR Green DNA, 72 h; series mostly up to 28.7 µM
Outline: as §1

[4] = test system: W2; assay: as above; conditions: P. falciparum in erythrocytes, SYBR Green DNA, 72 h; series mostly up to 28.7 µM
Outline: as §1

[5] = test system: CRL-7250; assay: Cytotoxic Profiling of Annotated Libraries Using Quantitative High-Throughput Screening (AID 1296008); conditions: Five cell lines viability, CellTiter-Glo ATP luminescence, 48-72 h; max response: active compounds read low; also: potency is read from the fitted curve at half-maximal effect; as to max response: % is scaled to controls: 0 for no effect and ±100 for the full control effect
Outline: (§2)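 Cytotoxicity was measured as CellTiter-Glo ATP luminescence, read after 10 min at room temperature. Compound treatment of the cells lasted 48 or 72 hr at 37 degrees Celsius in a qHTS format.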

[6] = test system: HEK293; assay: as above; conditions: Five cell lines viability, CellTiter-Glo ATP luminescence, 48-72 h; max response: active compounds read low
Outline: as §2

[7] = test system: HaCat; assay: as above; conditions: Five cell lines viability, CellTiter-Glo ATP luminescence, 48-72 h; max response: active compounds read low
Outline: as §2

[8] = test system: KB-3-1; assay: as above; conditions: Five cell lines viability, CellTiter-Glo ATP luminescence, 48-72 h; max response: active compounds read low
Outline: as §2

[9] = test system: NIH3T3; assay: as above; conditions: Five cell lines viability, CellTiter-Glo ATP luminescence, 48-72 h; max response: active compounds read low
Outline: as §2

[10] = test system: PC26; assay: qHTS profiling for inhibitors of Plasmodium falciparum proliferation (AID 504749); also: potency is read from the fitted curve at half-maximal effect; conditions: P. falciparum in erythrocytes, SYBR Green DNA, 72 h; series mostly up to 28.7 µM
Outline: as §1

[11] = test system: PC49; assay: as above; conditions: P. falciparum in erythrocytes, SYBR Green DNA, 72 h; series mostly up to 28.7 µM
Outline: as §1

[12] = test system: TAB165; assay: as above; conditions: P. falciparum in erythrocytes, SYBR Green DNA, 72 h; series mostly up to 28.7 µM
Outline: as §1

[13] = test system: N140; assay: as above; conditions: P. falciparum in erythrocytes, SYBR Green DNA, 72 h; series mostly up to 28.7 µM
Outline: as §1

[14] = test system: P93_24; assay: as above; conditions: P. falciparum in erythrocytes, SYBR Green DNA, 72 h; series mostly up to 28.7 µM
Outline: as §1

[15] = test system: P94_40; assay: as above; conditions: P. falciparum in erythrocytes, SYBR Green DNA, 72 h; series mostly up to 28.7 µM
Outline: as §1

[16] = test system: PAD; assay: as above; conditions: P. falciparum in erythrocytes, SYBR Green DNA, 72 h; series mostly up to 28.7 µM
Outline: as §1

[17] = test system: HACAT; assay: qHTS assay to identify novel small-molecules to repurpose for Merkel cell carcinoma treatment (AID 1296009); conditions: MCC and control cell lines, CellTiter-Glo viability, 72 h; at 44.8 µM (top of the series) unless noted
Outline: (§3)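 Cell viability measured by CellTiter-Glo following 72 hr compound treatment at 37 degree celsius, with NPC and MIPE libraries tested in 8- and 11-point concentration series.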

[18] = test system: TAB109; assay: qHTS profiling for inhibitors of Plasmodium falciparum proliferation (AID 504749); also: potency is read from the fitted curve at half-maximal effect; conditions: P. falciparum in erythrocytes, SYBR Green DNA, 72 h; series mostly up to 28.7 µM
Outline: as §1

[19] = test system: HEK293T; assay: qHTS assay to identify novel small-molecules to repurpose for Merkel cell carcinoma treatment (AID 1296009); conditions: MCC and control cell lines, CellTiter-Glo viability, 72 h; at 44.8 µM (top of the series)
Outline: as §3
Also: nearly all actives have a fitted effect of over 60% in size.

Cc1cccc(C)c1NC1=NCCCS1
inactive: Potency [1] | Potency [2] | Potency [3] | max response [5] -7.18% | max response [6] -6.53% | max response [7] -7.27% | max response [8] -1.86% | max response [9] 1%
active: Potency [4] 4.26 µM

N[C@@H](Cc1ccc(N(CCCl)CCCl)cc1)C(=O)O
inactive: Potency [10] | Potency [11] | max response [5] -7.43% | max response [7] -1% | max response [8] -3.99% and -10.4%
active: Potency [12] 11.2 µM | Potency [4] 6.75 µM | Potency [6] 20.9 µM

N#CC(C#N)=Cc1ccc(O)c(O)c1
inactive: Potency [13] | Potency [14] | Potency [15] | Potency [16] | Potency [1] | Potency [10] | Potency [11] | Potency [2] | Potency [12] | max response [5] -16.4% | max response [6] -18.8% | outcome [7] | max response [8] 1.48% | max response [9] -19.5% | outcome [17]

CC[N+]1(C)CCCC(OC(=O)C(O)(c2ccccc2)c2ccccc2)C1 (centres undefined)
inactive: Potency [13] | Potency [14] | Potency [15] | Potency [16] | Potency [1] | Potency [10] | Potency [11] | Potency [2] | Potency [18] | Potency [3] | Potency [12] | Potency [4] | max response [5] 2.5% | max response [6] -9.88% | max response [7] 1.89% | max response [8] 3.82% | outcome [9]

NCC(O)c1ccc(O)cc1 (centres undefined)
inactive: Potency [13] | Potency [14] | Potency [15] | Potency [16] | Potency [1] | Potency [10] | Potency [11] | Potency [2] | Potency [18] | Potency [3] | Potency [12] | max response [5] 4.85% | max response [6] 4.81% | max response [7] -2.74% | max response [8] -4.37% | max response [9] -5.72%

CCN(CC)CCOC(=O)C(O)(c1ccccc1)c1ccccc1
inactive: Potency [13] | Potency [14] | Potency [15] | Potency [16] | Potency [1] | Potency [10] | Potency [11] | Potency [2] | Potency [18] | Potency [3] | Potency [12] | max response [5] -0.239% | max response [6] 3.4% | max response [7] -11% | max response [8] -1.34% | outcome [9]

C[C@]12CC[C@H]3[C@@H](CCC4=CC(=O)CC[C@@H]43)[C@@H]1CC[C@@H]2OC(=O)CCc1ccccc1
inactive: max response [5] -4.34% | max response [7] 1.58% | max response [9] -2.8%
active: Potency [6] 23.7 µM

Cc1ccc(-c2nc3ccc(C)cn3c2CC(=O)N(C)C)cc1
inactive: Potency [13] | Potency [15] | Potency [16] | Potency [1] | Potency [11] | Potency [2] | Potency [18] | Potency [3] | Potency [12] | Potency [4] | max response [5] 3.97% | max response [6] -21.2% | max response [7] -0.388% | max response [8] 2.97% | max response [9] -7.47%

N[C@@H](Cc1ccc(Oc2cc(I)c(O)c(I)c2)c(I)c1)C(=O)O
inactive: max response [5] -1.97% | outcome [6] | outcome [7] | max response [8] 6.84% | max response [9] -1.92% | outcome [17] | outcome [19]

Clc1cccc(N2CCNCC2)c1
inactive: Potency [13] | Potency [14] | Potency [15] | Potency [16] | Potency [1] | Potency [10] | Potency [11] | Potency [2] | Potency [3] | Potency [12] | max response [5] 1.11% | max response [6] 1.3% | outcome [7] | max response [8] 5.71% | outcome [9] | outcome [17]
active: Potency [4] 7.57 µM

N[C@@H]1C[C@H]1c1ccccc1
inactive: max response [5] -2.94% | max response [6] -4.85% | outcome [7] | max response [8] -0.335% | max response [9] 3.17% | outcome [17]

CCN(C(C)=O)c1cccc(-c2ccnc3c(C#N)cnn23)c1
inactive: Potency [13] | Potency [14] | Potency [15] | Potency [16] | Potency [1] | Potency [10] | Potency [11] | Potency [2] | Potency [18] | Potency [3] | Potency [12] | Potency [4] | max response [5] -2.01% | outcome [6] | outcome [7] | max response [8] 1.34% | outcome [9] | outcome [17] | outcome [19]
